Results reported in article PMC7862700, “An all-to-all approach to the identification of sequence-specific readers for epigenetic DNA modifications on cytosine”.

Experiments:
Assay in all cases: DAPPL (digital affinity profiling via proximity ligation, sequencing); 10 mM Tris-HCl pH 7.5, 50 mM NaCl, 1 mM DTT, 4% glycerol, room temperature, 30 min; GST-TFs on glutathione beads, 16-mer random dsDNA library, 0.1% formaldehyde crosslink after washing; high values mean tight binding
FEV = target: T1, FEV (Homo sapiens, UniProt Q99581 1-238); settings: protein: recombinant; tags: N-terminal GST; dsDNA, one strand shown
T1 sequence: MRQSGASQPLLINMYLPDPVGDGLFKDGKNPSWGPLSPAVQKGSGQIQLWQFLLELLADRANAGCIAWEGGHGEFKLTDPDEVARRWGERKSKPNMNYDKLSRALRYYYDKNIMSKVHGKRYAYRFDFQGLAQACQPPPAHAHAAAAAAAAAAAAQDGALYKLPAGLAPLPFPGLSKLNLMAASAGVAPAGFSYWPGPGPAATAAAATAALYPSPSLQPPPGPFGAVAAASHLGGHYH
Procedure, shortened: (§1)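 The binding signal reported is, for every hexamer, its read frequency for a factor over its read frequency for the tag-only sample. Reads came from pools of yeast-expressed, GST-fused human transcription factors on glutathione beads, barcoded with DNA and mixed with that sample, which were incubated with 200 nmole of a random double-stranded 16-mer DNA library in Tris/NaCl/DTT/glycerol buffer at room temperature for 30 min. After washing, the pools were crosslinked with 0.1% formaldehyde, proximity-ligated with BsaI/T4 ligase for 1 h at 37 °C, PCR-amplified and sequenced on an Illumina NextSeq500.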

ETV5 = ETV5 (Homo sapiens, UniProt P41161 1-510); settings: protein: recombinant; tags: N-terminal GST; dsDNA, one strand shown
Procedure, shortened: as §1

HSF1 = HSF1 (Homo sapiens, UniProt Q00613 1-529); settings: protein: recombinant; tags: N-terminal GST; chain copies: 3; dsDNA, one strand shown
Procedure, shortened: as §1

SPIC = target: T2, SPIC (Homo sapiens, UniProt Q8N5J4 1-248); settings: protein: recombinant; tags: N-terminal GST; dsDNA, one strand shown
T2 sequence: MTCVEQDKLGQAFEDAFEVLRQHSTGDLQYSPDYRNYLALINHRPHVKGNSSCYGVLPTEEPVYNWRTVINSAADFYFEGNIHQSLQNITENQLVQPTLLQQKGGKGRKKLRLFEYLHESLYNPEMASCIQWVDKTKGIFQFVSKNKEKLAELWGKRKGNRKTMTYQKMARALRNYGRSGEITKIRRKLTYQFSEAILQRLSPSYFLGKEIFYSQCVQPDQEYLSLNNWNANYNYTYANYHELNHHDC
Procedure, shortened: as §1

ELF4 = ELF4 (Homo sapiens, UniProt Q99607 1-663); settings: protein: recombinant; tags: N-terminal GST; dsDNA, one strand shown
Procedure, shortened: as §1

ELK4 = target: T3, ELK4 (Homo sapiens, UniProt P28324-2 1-405); settings: protein: recombinant; tags: N-terminal GST; dsDNA, one strand shown
T3 sequence: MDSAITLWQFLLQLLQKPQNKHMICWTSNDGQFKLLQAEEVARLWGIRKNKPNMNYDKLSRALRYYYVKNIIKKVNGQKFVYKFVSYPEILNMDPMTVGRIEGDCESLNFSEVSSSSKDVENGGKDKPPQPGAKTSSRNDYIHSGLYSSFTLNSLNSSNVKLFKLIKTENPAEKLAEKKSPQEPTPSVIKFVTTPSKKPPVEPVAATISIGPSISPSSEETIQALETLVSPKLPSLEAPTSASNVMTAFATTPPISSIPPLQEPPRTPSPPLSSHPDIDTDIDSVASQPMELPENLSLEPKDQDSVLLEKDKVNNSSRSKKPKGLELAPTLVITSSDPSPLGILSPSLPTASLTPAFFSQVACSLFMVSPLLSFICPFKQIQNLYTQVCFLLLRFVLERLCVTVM
Procedure, shortened: as §1

ETV2 = target: T4, ETV2 (Homo sapiens, UniProt O00321 1-342); settings: protein: recombinant; tags: N-terminal GST; dsDNA, one strand shown
T4 sequence: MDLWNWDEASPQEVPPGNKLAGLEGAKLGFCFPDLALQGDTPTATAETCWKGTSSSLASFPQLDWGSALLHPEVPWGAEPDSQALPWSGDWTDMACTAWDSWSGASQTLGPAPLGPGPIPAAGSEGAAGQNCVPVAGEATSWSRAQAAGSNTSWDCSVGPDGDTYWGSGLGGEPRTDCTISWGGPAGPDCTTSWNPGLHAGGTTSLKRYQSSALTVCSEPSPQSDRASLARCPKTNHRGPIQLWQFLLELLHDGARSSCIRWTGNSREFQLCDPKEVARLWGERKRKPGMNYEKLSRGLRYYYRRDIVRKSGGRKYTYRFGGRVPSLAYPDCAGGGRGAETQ
Procedure, shortened: as §1

ELF3 = target: T5, ELF3 (Homo sapiens, UniProt P78545 1-371); settings: protein: recombinant; tags: N-terminal GST; dsDNA, one strand shown
T5 sequence: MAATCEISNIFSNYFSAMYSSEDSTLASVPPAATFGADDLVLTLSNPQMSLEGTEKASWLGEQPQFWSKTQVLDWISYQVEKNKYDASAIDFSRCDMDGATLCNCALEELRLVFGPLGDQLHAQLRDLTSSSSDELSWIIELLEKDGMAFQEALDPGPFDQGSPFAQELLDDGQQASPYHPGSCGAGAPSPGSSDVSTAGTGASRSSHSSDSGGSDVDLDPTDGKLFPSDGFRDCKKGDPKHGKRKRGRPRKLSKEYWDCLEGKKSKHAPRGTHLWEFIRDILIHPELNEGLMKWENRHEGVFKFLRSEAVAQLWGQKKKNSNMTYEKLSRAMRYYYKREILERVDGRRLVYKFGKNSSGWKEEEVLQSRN
Procedure, shortened: as §1

ETV1 = ETV1 (Homo sapiens, UniProt P50549 1-477); settings: protein: recombinant; tags: N-terminal GST; dsDNA, one strand shown
Procedure, shortened: as §1

ERF = target: T6, ERF (Homo sapiens, UniProt P50548 1-548); settings: protein: recombinant; tags: N-terminal GST; dsDNA, one strand shown
T6 sequence: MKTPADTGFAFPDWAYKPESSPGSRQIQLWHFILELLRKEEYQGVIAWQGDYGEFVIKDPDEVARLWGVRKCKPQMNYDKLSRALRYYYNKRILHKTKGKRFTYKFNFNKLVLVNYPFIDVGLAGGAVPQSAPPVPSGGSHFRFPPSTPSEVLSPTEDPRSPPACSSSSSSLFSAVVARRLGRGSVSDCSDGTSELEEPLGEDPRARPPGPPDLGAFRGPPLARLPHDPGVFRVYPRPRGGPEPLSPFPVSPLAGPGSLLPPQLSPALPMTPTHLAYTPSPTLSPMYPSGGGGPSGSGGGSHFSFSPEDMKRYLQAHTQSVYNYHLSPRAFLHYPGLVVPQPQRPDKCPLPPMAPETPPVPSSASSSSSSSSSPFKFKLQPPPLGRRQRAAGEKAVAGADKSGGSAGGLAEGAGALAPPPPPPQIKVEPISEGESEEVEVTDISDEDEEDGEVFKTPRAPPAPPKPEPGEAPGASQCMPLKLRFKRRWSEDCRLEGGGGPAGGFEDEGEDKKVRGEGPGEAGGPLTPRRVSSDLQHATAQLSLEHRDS
Procedure, shortened: as §1

ETV3L = target: T7, ETV3L (Homo sapiens, UniProt Q6ZN32 1-361); settings: protein: recombinant; tags: N-terminal GST; dsDNA, one strand shown
T7 sequence: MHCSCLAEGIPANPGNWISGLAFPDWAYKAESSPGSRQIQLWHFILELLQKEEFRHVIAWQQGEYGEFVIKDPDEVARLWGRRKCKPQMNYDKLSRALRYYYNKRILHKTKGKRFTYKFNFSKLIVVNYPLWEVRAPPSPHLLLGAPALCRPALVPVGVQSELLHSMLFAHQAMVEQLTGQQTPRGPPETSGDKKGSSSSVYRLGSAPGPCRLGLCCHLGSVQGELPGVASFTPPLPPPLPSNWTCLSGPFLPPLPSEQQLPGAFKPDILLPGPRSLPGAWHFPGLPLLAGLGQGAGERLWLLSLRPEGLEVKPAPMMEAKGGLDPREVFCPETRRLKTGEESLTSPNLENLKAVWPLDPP
Procedure, shortened: as §1

ETS2 = target: T8, ETS2 (Homo sapiens, UniProt P15036 1-469); settings: protein: recombinant; tags: N-terminal GST; dsDNA, one strand shown
T8 sequence: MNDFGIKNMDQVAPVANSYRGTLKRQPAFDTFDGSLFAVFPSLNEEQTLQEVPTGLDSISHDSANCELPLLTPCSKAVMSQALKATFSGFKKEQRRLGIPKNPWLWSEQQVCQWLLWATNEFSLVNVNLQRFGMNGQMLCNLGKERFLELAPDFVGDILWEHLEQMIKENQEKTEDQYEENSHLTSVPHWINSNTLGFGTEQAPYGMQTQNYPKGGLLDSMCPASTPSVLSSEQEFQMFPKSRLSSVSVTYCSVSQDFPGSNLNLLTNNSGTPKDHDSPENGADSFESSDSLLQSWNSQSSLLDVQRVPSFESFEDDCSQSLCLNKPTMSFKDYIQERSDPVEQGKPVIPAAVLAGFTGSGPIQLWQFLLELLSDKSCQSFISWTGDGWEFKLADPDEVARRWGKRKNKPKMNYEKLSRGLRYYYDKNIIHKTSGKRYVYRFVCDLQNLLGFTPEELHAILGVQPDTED
Procedure, shortened: as §1

SPDEF = target: T9, SPDEF (Homo sapiens, UniProt O95238 1-335); settings: protein: recombinant; tags: N-terminal GST; dsDNA, one strand shown
T9 sequence: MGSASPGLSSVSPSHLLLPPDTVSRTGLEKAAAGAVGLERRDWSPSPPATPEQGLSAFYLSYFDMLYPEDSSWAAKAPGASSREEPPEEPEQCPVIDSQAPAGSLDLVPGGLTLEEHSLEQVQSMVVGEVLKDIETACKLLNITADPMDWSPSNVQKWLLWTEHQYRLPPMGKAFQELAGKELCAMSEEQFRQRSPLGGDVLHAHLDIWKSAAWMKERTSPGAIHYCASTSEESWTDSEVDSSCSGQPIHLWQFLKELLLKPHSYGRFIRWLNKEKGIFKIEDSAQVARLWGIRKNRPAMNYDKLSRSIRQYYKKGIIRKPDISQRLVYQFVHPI
Procedure, shortened: as §1

ETV7 = target: T10, ETV7 (Homo sapiens, UniProt Q9Y603 1-341); settings: protein: recombinant; tags: N-terminal GST; dsDNA, one strand shown
T10 sequence: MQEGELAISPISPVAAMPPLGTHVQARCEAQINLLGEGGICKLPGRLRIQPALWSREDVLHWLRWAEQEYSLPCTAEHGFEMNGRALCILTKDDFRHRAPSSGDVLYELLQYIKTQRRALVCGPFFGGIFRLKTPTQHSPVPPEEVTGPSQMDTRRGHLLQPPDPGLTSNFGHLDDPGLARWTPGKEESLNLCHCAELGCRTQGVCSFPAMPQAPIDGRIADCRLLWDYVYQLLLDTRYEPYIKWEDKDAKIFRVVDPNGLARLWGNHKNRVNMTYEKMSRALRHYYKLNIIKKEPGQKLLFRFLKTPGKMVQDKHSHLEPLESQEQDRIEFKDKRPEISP
Procedure, shortened: as §1

ELF5 = target: T11, ELF5 (Homo sapiens, UniProt Q9UKW6-2 1-255); settings: protein: recombinant; tags: N-terminal GST; dsDNA, one strand shown
T11 sequence: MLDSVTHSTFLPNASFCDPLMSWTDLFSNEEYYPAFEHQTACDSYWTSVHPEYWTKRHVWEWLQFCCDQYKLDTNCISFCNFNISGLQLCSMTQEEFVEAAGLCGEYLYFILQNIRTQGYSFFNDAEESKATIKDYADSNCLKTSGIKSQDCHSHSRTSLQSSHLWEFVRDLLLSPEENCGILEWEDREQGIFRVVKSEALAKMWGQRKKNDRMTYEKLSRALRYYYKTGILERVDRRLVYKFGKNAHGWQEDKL
Procedure, shortened: as §1

ETV3 = target: T12, ETV3 (Homo sapiens, UniProt P41162-2 1-143); settings: protein: recombinant; tags: N-terminal GST; dsDNA, one strand shown
T12 sequence: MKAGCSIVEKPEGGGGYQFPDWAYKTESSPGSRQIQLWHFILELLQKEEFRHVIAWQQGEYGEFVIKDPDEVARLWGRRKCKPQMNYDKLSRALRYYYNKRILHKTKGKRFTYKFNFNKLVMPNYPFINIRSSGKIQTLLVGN
Procedure, shortened: as §1

ETV6 = ETV6 (Homo sapiens, UniProt P41212 1-452); settings: protein: recombinant; tags: N-terminal GST; dsDNA, one strand shown
Procedure, shortened: as §1

Chain of ETV5 (P41161 whole entry): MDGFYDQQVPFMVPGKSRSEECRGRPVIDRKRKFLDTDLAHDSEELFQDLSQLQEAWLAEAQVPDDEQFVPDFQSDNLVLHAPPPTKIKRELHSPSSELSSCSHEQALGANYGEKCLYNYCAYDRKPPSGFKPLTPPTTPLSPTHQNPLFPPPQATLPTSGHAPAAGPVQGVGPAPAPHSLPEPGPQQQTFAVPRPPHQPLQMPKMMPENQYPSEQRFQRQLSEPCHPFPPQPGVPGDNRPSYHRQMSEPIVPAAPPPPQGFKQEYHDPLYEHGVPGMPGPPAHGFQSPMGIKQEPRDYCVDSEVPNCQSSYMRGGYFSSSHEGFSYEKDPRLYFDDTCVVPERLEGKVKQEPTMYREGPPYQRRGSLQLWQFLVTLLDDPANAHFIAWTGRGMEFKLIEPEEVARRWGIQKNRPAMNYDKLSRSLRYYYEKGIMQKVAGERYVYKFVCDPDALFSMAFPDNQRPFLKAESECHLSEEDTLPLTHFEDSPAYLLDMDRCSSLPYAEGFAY
Chain of ELF4 (Q99607 whole entry): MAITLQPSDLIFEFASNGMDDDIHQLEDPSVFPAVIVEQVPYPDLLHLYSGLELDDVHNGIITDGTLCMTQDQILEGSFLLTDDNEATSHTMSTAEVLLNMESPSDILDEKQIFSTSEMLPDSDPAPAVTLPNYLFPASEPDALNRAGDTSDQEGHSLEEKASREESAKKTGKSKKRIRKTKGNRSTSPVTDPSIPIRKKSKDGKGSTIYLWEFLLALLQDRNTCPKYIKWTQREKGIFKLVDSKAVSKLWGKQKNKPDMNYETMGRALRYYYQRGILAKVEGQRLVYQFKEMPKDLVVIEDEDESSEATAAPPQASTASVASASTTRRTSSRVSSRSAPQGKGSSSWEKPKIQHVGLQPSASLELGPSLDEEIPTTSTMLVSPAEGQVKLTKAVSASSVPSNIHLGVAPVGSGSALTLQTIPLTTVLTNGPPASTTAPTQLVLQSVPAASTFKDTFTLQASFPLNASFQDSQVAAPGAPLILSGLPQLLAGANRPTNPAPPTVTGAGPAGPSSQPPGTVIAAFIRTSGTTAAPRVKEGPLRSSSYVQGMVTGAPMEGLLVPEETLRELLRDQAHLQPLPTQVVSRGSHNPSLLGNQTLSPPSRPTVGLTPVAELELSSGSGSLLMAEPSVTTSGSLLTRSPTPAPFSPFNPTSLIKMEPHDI
Chain of HSF1 (Q00613 whole entry): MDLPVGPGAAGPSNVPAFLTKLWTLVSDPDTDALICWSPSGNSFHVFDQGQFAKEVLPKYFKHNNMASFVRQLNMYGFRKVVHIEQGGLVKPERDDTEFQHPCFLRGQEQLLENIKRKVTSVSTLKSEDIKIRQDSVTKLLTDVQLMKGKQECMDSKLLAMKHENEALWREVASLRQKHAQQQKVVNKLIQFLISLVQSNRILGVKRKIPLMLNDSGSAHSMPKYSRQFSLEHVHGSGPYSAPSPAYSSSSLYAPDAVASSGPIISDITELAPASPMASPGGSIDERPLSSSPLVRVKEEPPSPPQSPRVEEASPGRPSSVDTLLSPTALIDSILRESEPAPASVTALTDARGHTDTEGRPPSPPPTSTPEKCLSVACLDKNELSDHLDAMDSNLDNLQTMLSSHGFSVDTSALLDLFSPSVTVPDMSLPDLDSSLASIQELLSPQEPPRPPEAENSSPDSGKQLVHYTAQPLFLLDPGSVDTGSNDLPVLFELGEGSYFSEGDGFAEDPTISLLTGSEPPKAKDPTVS
Chain of ETV6 (P41212 whole entry): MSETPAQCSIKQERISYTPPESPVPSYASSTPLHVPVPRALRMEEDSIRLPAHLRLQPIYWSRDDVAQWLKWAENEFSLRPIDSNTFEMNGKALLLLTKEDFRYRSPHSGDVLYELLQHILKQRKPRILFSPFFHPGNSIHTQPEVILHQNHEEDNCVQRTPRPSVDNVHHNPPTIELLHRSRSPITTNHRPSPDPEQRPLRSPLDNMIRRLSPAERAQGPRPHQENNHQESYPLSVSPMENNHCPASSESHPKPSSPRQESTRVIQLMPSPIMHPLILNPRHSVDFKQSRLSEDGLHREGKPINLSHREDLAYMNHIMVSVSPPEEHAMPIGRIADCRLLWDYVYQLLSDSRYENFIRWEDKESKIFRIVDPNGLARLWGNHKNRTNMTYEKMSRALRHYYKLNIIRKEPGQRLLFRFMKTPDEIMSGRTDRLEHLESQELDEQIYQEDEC
Chain of ETV1 (P50549 whole entry): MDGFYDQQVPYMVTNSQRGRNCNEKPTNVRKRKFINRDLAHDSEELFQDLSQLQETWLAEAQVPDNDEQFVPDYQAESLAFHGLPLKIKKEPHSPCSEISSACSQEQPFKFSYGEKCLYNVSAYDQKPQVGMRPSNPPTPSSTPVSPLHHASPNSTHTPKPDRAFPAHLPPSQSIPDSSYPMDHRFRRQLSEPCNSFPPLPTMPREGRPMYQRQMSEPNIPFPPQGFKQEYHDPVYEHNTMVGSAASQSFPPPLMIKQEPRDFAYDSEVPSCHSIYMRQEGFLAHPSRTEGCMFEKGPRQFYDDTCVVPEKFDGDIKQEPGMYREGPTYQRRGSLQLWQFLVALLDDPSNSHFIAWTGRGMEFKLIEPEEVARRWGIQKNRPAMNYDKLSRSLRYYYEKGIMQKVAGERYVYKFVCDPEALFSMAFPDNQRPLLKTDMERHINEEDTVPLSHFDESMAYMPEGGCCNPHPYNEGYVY

Sequence	binding signal (FEV)	binding signal (ETV5)	binding signal (HSF1)	binding signal (SPIC)	binding signal (ELF4)	binding signal (ELK4)	binding signal (ETV2)	binding signal (ELF3)	binding signal (ETV1)	binding signal (ERF)	binding signal (ETV3L)	binding signal (ETS2)	binding signal (SPDEF)	binding signal (ETV7)	binding signal (ELF5)	binding signal (ETV3)	binding signal (ETV6)
CGACCC	1.17 fold enrichment (6-mer frequency, TF over GST control)	1.3 fold enrichment (6-mer frequency, TF over GST control)	1.03 fold enrichment (6-mer frequency, TF over GST control)	1.23 fold enrichment (6-mer frequency, TF over GST control)	1.31 fold enrichment (6-mer frequency, TF over GST control)	1.17 fold enrichment (6-mer frequency, TF over GST control)	1.39 fold enrichment (6-mer frequency, TF over GST control)	1.2 fold enrichment (6-mer frequency, TF over GST control)	1.23 fold enrichment (6-mer frequency, TF over GST control)	1.36 fold enrichment (6-mer frequency, TF over GST control)	1.28 fold enrichment (6-mer frequency, TF over GST control)	1.29 fold enrichment (6-mer frequency, TF over GST control)	1.44 fold enrichment (6-mer frequency, TF over GST control)	1.28 fold enrichment (6-mer frequency, TF over GST control)	1.26 fold enrichment (6-mer frequency, TF over GST control)	1.4 fold enrichment (6-mer frequency, TF over GST control)	1.29 fold enrichment (6-mer frequency, TF over GST control)
ACTGCG	1.26 fold enrichment (6-mer frequency, TF over GST control)	1.21 fold enrichment (6-mer frequency, TF over GST control)	1.06 fold enrichment (6-mer frequency, TF over GST control)	1.14 fold enrichment (6-mer frequency, TF over GST control)	1.28 fold enrichment (6-mer frequency, TF over GST control)	1.06 fold enrichment (6-mer frequency, TF over GST control)	1.42 fold enrichment (6-mer frequency, TF over GST control)	1.16 fold enrichment (6-mer frequency, TF over GST control)	1.27 fold enrichment (6-mer frequency, TF over GST control)	1.26 fold enrichment (6-mer frequency, TF over GST control)	1.26 fold enrichment (6-mer frequency, TF over GST control)	1.35 fold enrichment (6-mer frequency, TF over GST control)	1.24 fold enrichment (6-mer frequency, TF over GST control)	1.21 fold enrichment (6-mer frequency, TF over GST control)	1.25 fold enrichment (6-mer frequency, TF over GST control)	1.25 fold enrichment (6-mer frequency, TF over GST control)	1.18 fold enrichment (6-mer frequency, TF over GST control)
